Screening results as filed in PubChem.
Sampled rows, rich in hits. Any-hit rate of the full collection: about 2.4%.
D2 PAM-1 = Beta-Arrestin HTS for Positive Allosteric Modulators of the Human D2 Dopamine Receptor: Potentiators; D(2) dopamine receptor (Homo sapiens), P14416; DiscoveRx D2 beta-arrestin cells, luminescence, 90 min; 100% = 57 uM dopamine signal; potentiation, % (no concentration beside the values); 360,000 compounds, 0.23% hits; AID 624464, 2012; in the data active = potentiation above about 50%; inconclusive = mostly about 30% to 49%
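PathHunter beta-arrestin assay in DiscoveRx D2 cells. Compounds were added with an EC20 of dopamine (50 nM final) for 90 min at 37 deg C. Luminescence was read 1 h after detection reagent, with 57 uM dopamine as the EC100 control.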
D2 ag-1 = Beta-Arrestin HTS for Positive Allosteric Modulators of the Human D2 Dopamine Receptor: Agonists; D(2) dopamine receptor (Homo sapiens), P14416; DiscoveRx PathHunter D2 beta-arrestin, luminescence, 90 min; 100% = 57 uM dopamine signal; activation, % (test concentration not listed); 360,000 compounds, 0.084% hits; in the data active = activation above about 40%; inconclusive = between about 15% and that limit
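DiscoveRx PathHunter D2 beta-arrestin cells (2,100/well) attached overnight, then compound-stimulated 90 min at 37 C in HBSS/10 mM HEPES/0.1% Tween-20 buffer; beta-galactosidase complementation read by luminescence after 1 h at ambient temperature. Dopamine 57 uM final (EC100) as control.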
D2 PAM-2 = HTS Assay for Positive Allosteric Modulators of the Human D2 Dopamine Receptor: Primary Screen for Potentiators; D(2) dopamine receptor (Homo sapiens), P14416; HEK293 T-REx D2, calcium flux, EC20 dopamine potentiation; potentiation, % at 10 µM; 340,000 compounds, 0.34% hits;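 active = potentiation over 3 SD above the plate norm, cut at about 30% in these data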
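Tetracycline-induced Hek293 Trex D2 cells, force-coupled to calcium, loaded with no-wash calcium dye. Compound added with 180 s kinetic read for agonism, then EC20 dopamine and a further 180 s read for potentiation.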
D2 antag = HTS Assay for Allosteric Antagonists of the Human D2 Dopamine Receptor: Primary Screen for Antagonists. AID 485344, 2010. HEK293 TREx D2 cells, calcium flux, dopamine EC80. 340,000 compounds, 2% hits. inhibition, % at 10 µM; in the data active = inhibition above about 30%; inactive = below that, where a call was filed
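Tetracycline-induced HEK293 T-REx cells expressing D2 force-coupled to calcium signalling were dye-loaded, exposed to compound for 180 s, then challenged with an EC80 of dopamine; calcium flux was followed kinetically for a further 180 s.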
D2 ag-2 = HTS Assay for Allosteric Agonists of the Human D2 Dopamine Receptor: Primary Screen for Agonists | activation, % at 2 µM | D(2) dopamine receptor (Homo sapiens), P14416 | HEK293 T-REx D2 cells, calcium flux agonist mode | 340,000 compounds, 0.53% hits | AID 485358, 2010;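 active = activation over 3 SD above normal in the single-dose calcium agonist read, cut at about 30% in these data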
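Agonism is scored from calcium flux in a force-coupled, inducible HEK293 cell line expressing D2, read kinetically for 180 s after compound addition against dopamine controls.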
D3 ag = qHTS of D3 Dopamine Receptor Agonist: D3 Dopamine Receptor B-arrestin Agonist Confirmatory Assay. Potency, µM (highest dose often 76.9 µM), hits mostly activators. 2,300 compounds, 4% hits. shares compounds with D2 ag-2. DiscoveRx D3 beta-arrestin cells, luminescence, 90 min; note: nearly all actives have a fitted effect of over 70% in size
Target sequence (P35462 whole entry, looked up): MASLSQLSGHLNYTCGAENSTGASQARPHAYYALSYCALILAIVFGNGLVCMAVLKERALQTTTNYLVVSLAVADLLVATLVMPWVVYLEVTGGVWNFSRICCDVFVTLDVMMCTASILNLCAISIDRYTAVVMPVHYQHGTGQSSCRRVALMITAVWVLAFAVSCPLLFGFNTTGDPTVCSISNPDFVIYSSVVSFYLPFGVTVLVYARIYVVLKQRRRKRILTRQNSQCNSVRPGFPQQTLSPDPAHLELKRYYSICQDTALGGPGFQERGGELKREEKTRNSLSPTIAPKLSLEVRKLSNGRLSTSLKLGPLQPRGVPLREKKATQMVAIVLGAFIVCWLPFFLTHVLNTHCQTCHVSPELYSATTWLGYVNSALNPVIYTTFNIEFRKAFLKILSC
D2 ag-3 = qHTS of D3 Dopamine Receptor Agonist: D2 Dopamine Receptor B-arrestin Agonist Counterscreen. shares compounds with D2 ag-2. DiscoveRx PathHunter D2 beta-arrestin, luminescence, 90 min; response scale: percent relative to full dopamine signal. Potency, µM (highest dose often 76.9 µM), most hits filed as activators. 2,300 compounds, 5.9% hits. AID 720507, 2013; note: nearly all actives have a fitted effect of over 70% in size
Hits are given with their value; n = inactive; u = inconclusive; x = not tested or not shown. Unless noted, calls come from the whole dose curve; as a rule, active = well fitted activation curve with a large enough effect; inconclusive = small, poorly fitted or top-dose-only effect; inactive = flat fitted curve, though single readings scatter.

SMILES | D2 PAM-1 | D2 ag-1 | D2 PAM-2 | D2 antag | D2 ag-2 | D3 ag | D2 ag-3
CCC(C)Nc1nc2c(c(=O)[nH]c(=O)n2C)n1CCCc1ccccc1 (configuration not stated) | n | n | n | n | n | x | x
CCc1ccccc1NC(=S)N1CCN(c2ccccn2)CC1 | n | n | n | n | 32.8 | n | u
CCCN(CCC)CCNC(=O)CN1C(=O)COc2ccc(S(=O)(=O)N3CCOCC3)cc21 | n | n | n | n | 37 | n | n
Cc1cc(OC(C)C(=O)N(Cc2ccco2)C2CCS(=O)(=O)C2)cc(C)c1Cl (configuration not stated) | n | n | n | n | n | x | x
O=C(O)c1ccc2nc(-c3cc4cccc(O)c4oc3=O)[nH]c2c1 | x | x | n | x | n | x | x
O=C(O)C1C2C=CC(C2)C1C(=O)NCCCc1ccccc1 (configuration not stated) | n | n | n | n | n | x | x
Brc1cccc(CN2CCN(c3ncccn3)CC2)c1 | u | 73 | n | 85 | 73 | n | 11µM
CC(OC(=O)C1CCCC1)C(=O)Nc1ncc(Cl)cc1Cl (configuration not stated) | n | n | n | n | n | n | n
COc1ccc(-n2c(SCC(=O)Nc3ccccc3)nc(O)cc2=O)cc1 | n | n | n | n | n | x | x
O=C(Cn1cncn1)N/N=C/c1cc([N+](=O)[O-])ccc1O | n | n | n | 52 | n | n | n
Cc1c(C(=O)OCC(=O)N2C(C)CCCC2C)oc2ccccc12 (configuration not stated) | n | n | n | n | n | n | n
CC#CCC(CC#CC)c1nc2ccccc2c(=O)n1N | n | n | n | n | n | n | n
Nc1ccc(-c2nc3cc([N+](=O)[O-])ccc3o2)cc1 | n | n | n | n | n | n | n
Cc1cccc(CN2CCN(c3ncccn3)CC2)c1 | u | u | n | 83 | 87 | u | 7.9µM
COc1ccc(C2c3ccc(O)cc3Oc3ncn(CCN4CCOCC4)c(=N)c32)cc1OC (configuration not stated) | n | n | n | n | n | x | x
COc1cccc(CN2CCN(Cc3cc4ccccc4o3)CC2CCO)c1 (configuration not stated) | n | n | n | n | 43.3 | n | n
CCOC(=O)NC(=O)CSc1nc(-c2ccc(C)c(C)c2)cn1-c1ccccc1 | n | n | n | n | n | n | n
Cc1ccc(NC(=O)CN2CCc3ccccc3C2)cc1S(=O)(=O)N(C)C | n | n | n | n | 47.5 | n | n
COc1ccc(OC)c(CN2CCN(c3ccccc3OC)CC2)c1 | n | n | n | n | n | x | x
COc1ccc(-c2nnc(SCC(=O)NCc3ccco3)o2)cc1 | n | n | n | n | n | x | x
c1ccc(CCCN2CCN(c3ccccn3)CC2)cc1 | n | n | n | 75.5 | 75.9 | u | u
Cc1ccc(-c2nn(Cc3ccccc3)cc2C(=O)NCC2CCCO2)cc1 (configuration not stated) | n | n | n | n | n | x | x
COc1ccc2nc(/N=C(\N)NC(=O)C(C)(C)C)nc(C)c2c1 | n | n | n | 35 | n | n | n
Cc1cc(C)nc(/N=C(\N)Nc2ccc(OCCC(C)C)cc2)n1 | n | n | n | 52 | 83 | n | n
COC(=O)C1=CN(Cc2ccc(OC)cc2)C=C(C(=O)OC)C1c1cc(OC)c(OC)c(OC)c1 | n | n | n | n | n | x | x
SMILES | D2 PAM-1 | D2 ag-1 | D2 PAM-2 | D2 antag | D2 ag-2 | D3 ag | D2 ag-3
Cc1cccc(Nc2nc(N)nc(CN3CCN(c4ccccc4)CC3)n2)c1 | u | u | n | 51 | 71 | n | u
COc1ccc(OC)c(S(=O)(=O)NCc2cn3ccsc3n2)c1 | n | n | n | n | n | n | n
O=C(NC(=S)N1CCN(C/C=C/c2ccccc2)CC1)c1ccco1 | n | n | n | n | 48 | n | n
COc1cc(/C=C/C(O)=C/C(=O)/C=C/c2ccc(O)cc2)ccc1O | n | n | n | n | 48 | n | n
S=c1[nH]nc(C2CCCCC2)n1/N=C/c1ccccc1 | n | n | n | n | n | x | x
COc1ccc(-c2c(C#Cc3ccsc3)c3cc(-c4ccc5c(c4)OCO5)ccc3n2C)cc1 | n | n | n | n | n | n | n
COc1ccc(CN2CCN(Cc3cc4ccccc4o3)CC2CCO)c(F)c1 (configuration not stated) | n | n | n | n | n | x | x
Cc1nn(-c2ccccc2)c(C)c1/C=N/N1CCN(c2ccccn2)CC1 | n | n | n | n | n | u | n
Cc1ccc(C)c(S(=O)(=O)N2CCN(C(C(=O)Nc3ccc(F)cc3)c3ccccc3)CC2)c1 (configuration not stated) | n | n | n | n | n | x | x
Cc1ccc(CNC(=O)CCn2cc(-c3ccc(F)cc3)nc2-c2ccncc2)cc1 | n | n | n | n | n | x | x
COC(=O)[C@@H](CC(C)C)NS(=O)(=O)N(Cc1ccccc1)[C@@H](CC(C)C)C(=O)OC | n | n | n | n | n | n | n
Cc1cc(C)n2c(SCC(=O)N(C)C3CCS(=O)(=O)C3)nnc2n1 (configuration not stated) | n | n | n | n | 59.6 | n | n
COc1ccc(NC(=O)C2CCCNC2)cc1OCC(C)C (configuration not stated) | n | n | n | n | n | x | x
COCCn1c(N)c(N(Cc2ccccc2)C(=O)c2cc(=O)[nH]c3ccccc23)c(=O)[nH]c1=O | n | n | x | x | x | x | x
COc1ccc(CNC(=O)CSc2nc(SC)ns2)cc1 | n | n | n | n | n | n | n
CCOc1ccc(NC(=O)CSc2nnc(Cc3ccccc3)c(=O)n2N)cc1 | n | n | n | n | n | x | x
COC(=O)CCN(C(=O)C1C2CC3CC(C2)CC1C3)c1ccccn1 (configuration not stated) | n | u | n | n | 41 | n | u
Cc1ccc2oc(C(=O)Nc3ccc(S(=O)(=O)N(C)Cc4ccccc4)cc3)cc(=O)c2c1 | x | x | n | x | n | x | x
N#CCCN(C(=O)COC(=O)COc1ccccc1Cc1ccccc1)c1ccccc1 | n | n | n | n | n | n | n
